Bioassay records: PubChem BioAssay, National Center for Advancing Translational Sciences (NCATS)
An excerpt weighted towards active compounds, which were near 11% of everything screened.
HPGD inh = blocks human HPGD enzyme activity | purified HPGD, NADH fluorescence kinetic, PGE2 substrate | hit rate 4.3% among 150,000 | P15428 | Potency, µM, for the others: at the highest dose activity change, negative = inhibition, hits mostly inhibitors; further: potency means the concentration at half of the fitted maximal effect
Target sequence (P15428 whole entry, looked up): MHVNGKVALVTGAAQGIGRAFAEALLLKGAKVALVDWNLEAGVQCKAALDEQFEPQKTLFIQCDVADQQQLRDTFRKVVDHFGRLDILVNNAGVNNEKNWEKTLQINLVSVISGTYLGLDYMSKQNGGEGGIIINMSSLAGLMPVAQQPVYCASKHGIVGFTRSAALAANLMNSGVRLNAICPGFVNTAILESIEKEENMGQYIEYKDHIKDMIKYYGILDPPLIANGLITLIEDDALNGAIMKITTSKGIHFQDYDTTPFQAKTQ
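20 nM HPGD preincubated 15 min at room temperature with compound in 50 mM Tris-HCl pH 8, 0.01% Tween 20. Started with 1 mM NAD+ and 30 uM prostaglandin E2; NADH fluorescence (360/450 nm) read 5 times over 30-s intervals, last minus first.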
ALOX12 inhib = blocks human 12-lipoxygenase activity. P18054. purified 12-hLO, xylenol orange hydroperoxide absorbance. Potency, µM (highest dose often 57.1 µM), for the others: top-dose activity change, negative = inhibition, most hits filed as inhibitors. hit rate 0.12% among 150,000. AID 1452; active means well fitted curve in the direction sought with a large enough effect; inconclusive means small, poorly fitted or top-dose-only effect, or another doubt; inactive means no such curve, though single readings can be large; an effect the other way counts as inactive or inconclusive; further: potency means the concentration at half of the fitted maximal effect; nearly all actives have a fitted effect of over 55% in size
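Purified human 12hLO (150 nM final) was preincubated with compounds for 15 min at room temperature in 25 mM Hepes pH 7.0, 0.01% Triton X-100, then reacted with 40 uM arachidonic acid for 30 min. Hydroperoxide was detected with ferrous iron/xylenol orange.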
PNC inhibitor = perinucleolar compartment assembly inhibition; PC3M PTB-GFP, PNC prevalence imaging, 16 h; hits give low values; activity change (PNC), negative = inhibition, % at 10 µM; hit rate 3.1% among 140,000;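 active means readout at or below -70, meaning at least 70% loss of cells showing the perinucleolar compartment, a nuclear body marking cancer cells; inconclusive means readout between -30 and a set limit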;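 further: plate controls were DMSO wells for no effect and camptothecin positive control wells for full effect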
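Compounds are pinned in duplicate onto adhered PC3M cells stably expressing GFP-tagged PTB and incubated 16 h at 37 C. Cells are then fixed, nuclei stained with Hoechst, and PNC-positive cells counted.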
IMPase cell inh = membrane-permeable compound that blocks inositol monophosphatase; CHO-M1 cells, IP1 accumulation, HTRF TR-FRET ratio; inhibition (IP1 accumulation), % at 46.1 µM; AID 901; 120,000 tested, under 10 active; P97697; active means well fitted curve in the direction sought with a large enough effect in the signal ratio, not every such curve was filed as active; inconclusive means small, poorly fitted or top-dose-only effect, or a change in a side signal; inactive means no such curve, though single readings can be large or run the other way; the % refers to the signal ratio;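 further: cells stimulated with carbachol in lithium chloride buffer; plate controls were DMSO basal wells for no effect and reference inhibitor wells for full effect; higher means more IMPase inhibition seen as more IP1 and lower FRET ratio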
Target sequence (P97697 whole entry, looked up): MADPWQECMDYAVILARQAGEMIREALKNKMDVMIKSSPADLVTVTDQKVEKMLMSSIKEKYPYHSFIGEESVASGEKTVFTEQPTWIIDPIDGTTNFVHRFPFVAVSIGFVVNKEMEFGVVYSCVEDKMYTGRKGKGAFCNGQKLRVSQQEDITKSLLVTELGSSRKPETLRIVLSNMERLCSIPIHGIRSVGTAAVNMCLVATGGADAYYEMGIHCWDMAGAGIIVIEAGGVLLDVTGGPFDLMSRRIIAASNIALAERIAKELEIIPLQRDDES
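Elevated IP1 in lysates lowers TR-FRET signal (665/620 ratio and 620 channel reported). Cells were CHO-M1, given carbachol (50 uM as added) plus 50mM LiCl, pH 7.4, 30 min, 37C; compounds titrated up to 46 uM; AC50 by Hill equation.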
IMPase Li cell = IMPase inhibition in cells with lithium potentiation; CHO-M1 cells, IP1 TR-FRET (IP-One), carbachol + lithium; Potency, µM (top dose mostly 59.4 µM), inactives show at the highest dose activity, negative = IMPase inhibition, most hits filed as inhibitors; hit rate 0.35% among 210,000; active means well fitted curve in the direction sought with a large enough effect; inconclusive means small, poorly fitted or top-dose-only effect, or another doubt; inactive means no such curve, though single readings can be large; an effect the other way counts as inactive or inconclusive;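 further: IP1 builds up when IMPase is blocked and the TR-FRET signal falls; potency means the concentration at half of the fitted maximal effect; plate controls were basal vehicle for no effect and high inhibitor control for full effect; nearly all actives have a fitted effect of over 50% in size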
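Readout is a homogeneous TR-FRET IP1 immunoassay (Ex 320, Em 665 and 620), where raised cytosolic IP1 lowers signal. Cells were CHO-M1 treated 30 min at 37C with test compounds plus a little lithium; AC50 values came from Hill-equation fitting.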
ALDH1A1 inh = inhibitors of human aldehyde dehydrogenase 1A1; Potency, µM (highest dose often 75.3 µM), for the others: top-dose activity, negative = inhibition, hits mostly inhibitors; AID 1030; hit rate 7.3% among 220,000; Purified ALDH1A1, NADH fluorescence, propionaldehyde substrate; P00352;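 further: potency means the concentration at half of the fitted maximal effect; plate controls were no enzyme wells and a reference inhibitor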
The depositor's hits bear a star; u = inconclusive; x = not tested or not shown; [ ] = remark or other dose. Unless noted, the call rests on the fitted dose curve; in most records, active means well fitted inhibition curve with a large enough effect (not every such curve was filed as active); inconclusive means small, poorly fitted or top-dose-only effect, or another doubt; inactive means no such curve, though single readings can be large or run the other way. Unless noted, on the % scale 0 is the no-effect control and ±100 the full control effect.

SMILES	HPGD inh	ALOX12 inhib	PNC inhibitor	IMPase cell inh	IMPase Li cell	ALDH1A1 inh
CN(C)c1ccc(-c2nc(NCc3cccnc3)c3ccccc3n2)cc1	u	0%	x	x	u	u
CCN1C(=O)S/C(=C\c2ccc(N3CCOCC3)cc2C)C1=O	x	-6%	-29	6	x	-15%
Cn1c(SCC(=O)N2CCN(c3ccccc3)CC2)nnc1-c1ccco1	3%	-2%	9	8	9%[38.3 µM]	13µM*
O=C(NC1CCCC1)C(c1ccncc1)N(Cc1ccco1)C(=O)c1ccc(-c2ccccc2)[nH]1 (stereo not drawn)	x	x	x	x	2%	u
Cc1ccccc1-n1nnnc1SCC(=O)Nc1ccc(S(=O)(=O)N2CCCC2)cc1	-4%	0%	u	1	6%	4µM*
COc1ccc(OC)c(-c2c3cc(O)c(=O)cc-3oc3cc(O)c(O)cc23)c1	14µM*	u	-6	x	26%	u
O=C(Nc1ccc(NC(=O)c2ccco2)nc1)c1cccnc1	-12%	2%	-100*	2	9%	4%
O=C(NCC1CCCO1)C1CCC(CNS(=O)(=O)c2ccccc2)CC1 (stereo not drawn)	-9%	2%	-19	-4	14%[38.3 µM]	14µM*
CCOC(=O)N1CCN(C(=O)CN(c2cccc(C)c2)S(=O)(=O)c2ccccc2)CC1	1%	-6%	0	-2	7%[38.3 µM]	-5%
CC1(OC(=O)CCc2ccccc2)C(=O)C=C2C=C(c3ccc(C#N)cc3)OC=C2C1=O (stereo not drawn)	-4%	-12%	x	x	-1%	u
CCOCCCNC(=O)CSCc1nc(-c2ccc(SC)cc2)oc1C	x	x	x	x	-3%	u
COc1ccccc1CNC(=O)COc1ccccc1OC	-9%	1%	34	-10	24%[38.3 µM]	2%
O=C(Cc1coc2ccc3ccccc3c12)NCc1ccccc1	-22%	5%	-8	9	14%[38.3 µM]	-13%
O=C(Nc1ccc(Cl)cc1)c1cccc(N2C(=O)C3C4CCC(C4)C3C2=O)c1 (stereo not drawn)	32µM*	-8%	13	x	-6%	9%
COC(=O)c1cc(NC2c3ccccc3C(=O)N2CCN2CCOCC2)cc(C(=O)OC)c1 (stereo not drawn)	-12%	-2%	36	10	-4%[38.3 µM]	-18%
CC(=O)C=NCC(=O)O	-4%	0%[11.4 µM]	x	x	-5%	-4%[13.5 µM]
CN(C)c1ccc(C(=S)N2CCN(Cc3ccccc3)CC2)cc1	x	x	x	x	-1%	32µM*
CC(C)=N[C@H](C(=O)O)C(C)(C)S	-6%	-3%[11.4 µM]	x	x	0%	u
O=[N+]([O-])c1ccc(N/N=C/c2cn(Cc3ccc(F)cc3)c3ccccc23)nc1	-21%	-1%	13	0	41%	18µM*
CCCCCCCOC(=O)c1ccc(OC(=O)c2cccnc2)cc1	22µM*	-1%	25	-8	38%[38.3 µM]	u
O=C(CNC(=O)c1ccco1)Nc1ccc(F)cc1	x	x	x	x	0%	6%
CCn1c(SCC(=O)c2ccc(F)cc2)nnc1-c1ccoc1C	u	-8%	u	u	48%[38.3 µM]	22µM*
O=C(Nc1ccccc1)C1=C[C@H](c2ccc3c(c2)OCO3)C[C@H](OCc2ccc(CO)cc2)O1	x	x	x	x	6%	28µM*
